High-throughput results: PubChem, National Center for Advancing Translational Sciences (NCATS)
AmpC no deterg = blocks E. coli AmpC beta-lactamase in detergent-free assay. P00811. AmpC nitrocefin hydrolysis, absorbance 480 nm, 0.0001% Triton. Potency, µM (series often up to 57.1 µM), for the others: top-dose activity change, negative = inhibition, usual class: inhibitors. 0.52% of 330,000 active. AID 485341;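 further: plate controls were no compound for no effect and no enzyme for full effect; nearly all actives have a fitted effect of over 20% in size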
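AmpC (5.3 nM in the dispensed reagent) in 20 mM phosphate pH 7.0 with 0.01% (detergent screen) or 0.0001% Triton X-100 was preincubated with compounds for 15 min at room temperature. Nitrocefin was then added from an 800 uM solution, and hydrolysis was followed at 480 nm.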
AmpC inh detg = blocks E. coli AmpC beta-lactamase in detergent assay | P00811 | AmpC hydrolysis of nitrocefin, absorbance 480 nm, 0.01% Triton | Potency, µM (doses to about 114 µM), without a hit: at the highest dose activity change, negative = inhibition, usual class: inhibitors | 0.041% of 370,000 active | AID 485294;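 further: 0% = no-compound wells and -100% = no-enzyme wells; nearly all actives have a fitted effect of over 25% in size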
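AmpC (5.3 nM in the dispensed reagent) in 20 mM phosphate pH 7.0 with 0.01% (detergent screen) or 0.0001% Triton X-100 was preincubated with compounds for 15 min at room temperature. Nitrocefin was then added from an 800 uM solution, and hydrolysis was followed at 480 nm.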
SARS PLpro yeast = SARS-CoV PLP inhibition in yeast | S. cerevisiae expressing SARS-CoV PLpro, growth rescue | Potency, µM (doses to about 32.9 µM), for inactives: at the top dose activity, positive = growth rescue, most hits filed as activators | 0.19% of 330,000 active; calls by dose curve; further: 0% is about no effect; nearly all actives have a fitted effect of over 55% in size
Giardia FBPA inh = inhibitors of Giardia lamblia fructose-1,6-bisphosphate aldolase; A8B2U2; purified Giardia FBPA; Potency, µM (series often up to 59.6 µM), inactives show top-dose activity, negative = inhibition, hits mostly inhibitors; 0.71% of 290,000 active; further: on the % scale 0 is the no-effect control and ±100 the full control effect; nearly all actives have a fitted effect of over 55% in size
Target sequence (A8B2U2 whole entry, looked up): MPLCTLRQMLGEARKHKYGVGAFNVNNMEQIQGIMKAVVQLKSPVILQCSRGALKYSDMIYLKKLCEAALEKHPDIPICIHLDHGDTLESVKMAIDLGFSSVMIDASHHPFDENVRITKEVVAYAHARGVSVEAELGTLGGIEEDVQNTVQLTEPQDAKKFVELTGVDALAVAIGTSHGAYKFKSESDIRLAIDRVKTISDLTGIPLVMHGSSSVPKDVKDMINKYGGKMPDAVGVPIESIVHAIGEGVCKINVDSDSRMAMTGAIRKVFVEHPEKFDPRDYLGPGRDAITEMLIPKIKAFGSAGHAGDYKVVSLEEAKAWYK
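Giardia FBPA (40 nM reagent) was preincubated 10 min at RT with compound (up to 57.5 uM final), then substrate plus GAPDH/TPI/NAD/arsenate coupling system with diaphorase/resazurin was added; resorufin fluorescence (525/598 nm) was read after 20 min.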
Active calls of the source: *; ? = inconclusive; · = not tested or not shown. Rows were chosen to be rich in hits. Some 1.1% of all compounds tested hit in one or more screens of this group. Unless noted, the call rests on the fitted dose curve; in most records, active means well fitted curve in the direction sought with a large enough effect; inconclusive means small, poorly fitted or top-dose-only effect, or another doubt; inactive means no such curve, though single readings can be large; an effect the other way counts as inactive or inconclusive. Potency means the concentration at half of the fitted maximal effect.

SMILES | AmpC no deterg | AmpC inh detg | SARS PLpro yeast | Giardia FBPA inh
Cc1nn(-c2ccccc2)c(NC(=O)NS(=O)(=O)c2ccc(Cl)cc2)c1C#N | · | · | · | 11.3%
CCN(CC)c1ccc(/C=N/NC(=S)NCc2ccccc2)c(O)c1 | ? | -9.8% | 10µM* | -19.0%
Cc1noc(C)c1-c1ccc2ncnc(NCc3ccc(Br)cc3)c2c1 | · | · | · | -0.9%
O=C(CSc1nc2ncc(Br)cc2[nH]1)c1cccc([N+](=O)[O-])c1 | 31.6µM* | ? | -17.9% | -23.9%
Cc1[nH]n(-c2ccccc2)c(=O)c1N=Nc1ccccc1O | -27.5% | -0.1% | -3.6% | -8.3%
CCOC(=O)c1cnn(Cc2ccc(C)cc2)c1N | 75.5% | ? | 0.1% | 0.7%
CCC(=O)Nc1nc(C)c(-c2csc(Nc3cccc(O)c3)n2)s1 | 15.8µM* | ? | -0.2% | -19.1%
Cc1cccc(OCc2nc(C#N)c(NCCN(C)C)o2)c1 | 2.24µM* | 2.4% | 9.4% | 1.2%
NCCNCCN | · | · | · | 17.7µM*
Cc1ccc(/C=C2/NC(=O)N(Cc3ccc(Br)cc3)C2=O)o1 | 2.51µM* | -5.5% | -53.1% | ?
O=C(O)c1cccc(C(=O)O)n1 | -14.2% | ? | -3.0% | 28.2µM*
Cc1ccc(S(=O)(=O)Nc2ccc(O)c3cccnc23)cc1 | -40.3% | -9.1% | 1.8% | -16.1%
Cn1c(=O)c2c(SCC(N)=O)nc(CC(C)(C)C)nc2n(C)c1=O | 6.31µM* | ? | -6.3% | ?
Cc1cc(O)c(-c2cc(O)c(C)cc2O)cc1O | -40.2% | ? | -5.4% | 15.8µM*
Cc1[nH]n(-c2ccccc2)c(=O)c1C(C[N+](=O)[O-])c1ccc(Br)cc1 (configuration not stated) | -51.1% | 1.9% | -40.1% | -29.2%
Cc1ccc(C)c(S(=O)(=O)c2nnn3c2nc(N2CCCCC2)c2sccc23)c1 | · | -8.6% | · | ·
COc1ccc(CCNC(=O)c2nc(SCc3ccccc3F)ncc2Cl)cc1OC | · | 4.8% | · | ·
COC(=O)NC(CCc1ccccc1)C(C(C)=O)C(=O)OC (configuration not stated) | · | · | · | 1.4%
C=CCN1c2ccc(Br)cc2C(=O)CS1(=O)=O | 3.98µM* | -1.3% | 1.8% | ·
CCC[C@H](NC(C)=O)C(=O)N[C@H]1CC(=O)ONCCCC[C@@H](C(N)=O)NC(=O)[C@H](Cc2c[nH]c3ccccc23)NC(=O)[C@H](CCCN=C(N)N)NC(=O)[C@@H](Cc2ccc3ccccc3c2)NC(=O)[C@H](Cc2cnc[nH]2)NC1=O | · | · | · | 4.6%
O=C(COC(=O)c1ccc(NS(=O)(=O)c2cccs2)cc1)Nc1nc2c(F)c(F)c(F)cc2s1 | 20µM* | -4.3% | -0.4% | -0.1%
Cc1cc(C)cc(NC(=O)C(OC(=O)c2ccc(NC(=O)CC#N)cc2)c2ccccc2)c1 (configuration not stated) | 11.2µM* | -9.8% | 11.1% | ·
CC1=C(n2nnc([N+](=O)[O-])n2)C(c2cccnc2)C(C#N)=C(N)O1 (configuration not stated) | -21.6% | -10.7% | 27.4% | 5µM*
CCOC(=O)c1c(/N=C/c2ccc(O)cc2O)sc2c1CCC2 | 10µM* | -8.3% | -7.7% | -9.6%
COC(=O)c1cc(NC(=O)c2cccc(C(F)(F)F)c2)c(=O)oc1C/C=N/OCc1cccc(Cl)c1Cl | 7.94µM* | -7.9% | -5.2% | -11.5%
SMILES | AmpC no deterg | AmpC inh detg | SARS PLpro yeast | Giardia FBPA inh
O=C(CSc1nc2c([nH]c3ccccc32)c(=O)n1-c1ccc(F)cc1)NCc1ccco1 | 22.4µM* | 7.0% | 15.7% | 6.9%
COc1ccc(N(CC(=O)N2CCCCC2)S(=O)(=O)c2ccccc2)c(OC)c1 | 8.91µM* | 2.9% | 11.3% | 12.7%
Oc1ccc(CNc2ccccc2)c2cccnc12 | -49.6% | ? | 10µM* | ?
O=C1OC2(c3ccccc31)c1cc(I)c(O)c(I)c1Oc1c2cc(I)c(O)c1I | 25.1µM* | 50.1µM* | 0.8% | 15.8µM*
Oc1cccc(/C=N/N2CCCCC2)c1O | -15.2% | -0.5% | 0.0% | -11.7%
COc1ccc(OC)c(N=CC2=C(O)CC(C)(C)CC2=O)c1 | -23.9% | -5.2% | -9.1% | -18.8%
OCCN(CCO)c1ccc(C(c2ccccc2Cl)c2ccc(N(CCO)CCO)cc2Cl)c(Cl)c1 | 194.3% | -7.9% | 16.1% | -13.9%
CCCC1CC(CSC(=N)N)OC1=O (configuration not stated) | -22.7% | -4.8% | 14.1µM* | 3.1%
Oc1ccc(CNc2ccc(F)cc2)c2cccnc12 | -33.7% | ? | 11.9% | -0.2%
COc1cc2c(c(OC)c1OC)-c1c(cc3c(c1OC)OCO3)CC(C)C(C)(O)C2OC(=O)c1ccccc1 (configuration not stated) | · | · | · | 0.1%
COC(=O)[C@H](Cc1ccccc1)NC(=O)O[C@@H]1C(=O)c2ccc(OC)cc2O[C@H]1c1ccc2c(c1)OCO2 | · | · | · | -0.8%
CCCCn1c(C2CC(=O)N(c3ccc(OCC)cc3)C2)nc2ccccc21 (configuration not stated) | · | 11.8% | · | ·
